Source: PubChem BioAssay (NCATS)
Inconclusive results are not listed. The source made the active and inactive calls. Unless noted, calls follow the shape of the full dose curve.

Legend:
[1] = biological target: Glucocorticoid receptor (Homo sapiens) (UniProt P04150); assay: qHTS assay for small molecule agonists of glucocorticoid receptor signaling (AID 588532; active = well fitted curve in the direction sought with a large enough effect in the signal ratio, with a control signal flat; the % refers to the signal ratio;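 also: 100% = dexamethasone at 0.1 µM and 0% = DMSO only wells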); settings: HeLa MMTV-bla, beta-lactamase ratio, agonist, 18 h; activation: stronger effect = higher value, percent of dexamethasone control, DMSO zero
Summary of the method: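 Using MMTV-bla HeLa cells in medium with 1% stripped FBS and 25 mM HEPES, compounds were titrated and incubated overnight-length (18 h). Beta-lactamase cleavage of CCF4 was quantified by dual-emission fluorescence.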

[2] = biological target: Peroxisome proliferator-activated receptor delta (Homo sapiens) (UniProt Q03181); assay: qHTS assay for small molecule agonists of peroxisome proliferator-activated receptor delta signaling (AID 588534);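 also: 0% = DMSO basal wells and 100% = positive control agonist at 10 µM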
Summary of the method: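 Cell-based beta-lactamase reporter assay run in agonist mode: cells seeded and incubated 5 hrs at 37 C, compounds added and incubated 18 hrs at 37 C. CCF4 dye fluorescence read after 2 hrs at RT; EC50 and efficacy from Hill fits.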

[3] = biological target: Peroxisome proliferator-activated receptor gamma (Homo sapiens) (UniProt P37231); assay: qHTS assay for small molecule agonists of peroxisome proliferator-activated receptor gamma signaling (AID 588536; active = well fitted curve in the direction sought with a large enough effect in the signal ratio, with a control signal flat, not every such curve was filed as active; the % refers to the signal ratio;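 also: 0% = DMSO basal wells and 100% = rosiglitazone at 2 µM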)
Summary of the method: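 Test agents, titrated, stimulated HEK293 UAS-bla cells overnight (16 h, 37 C). Substrate CCF4 was then added for two hours at room temperature before fluorescence reading.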

[4] = biological target: Vitamin D3 receptor (Homo sapiens) (UniProt P11473); assay: qHTS assay for small molecule antagonists of vitamin D receptor signaling (AID 588541);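 also: receptor activated by calcitriol during compound treatment; series mostly up to about 77 µM; % is scaled to controls: 0 for no effect and ±100 for the full control effect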
Summary of the method: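 Antagonist-mode beta-lactamase reporter assay: HEK293T VDR-UAS-bla cells were exposed to titrated compound alongside 1-alpha,25-dihydroxyvitamin D3 at 3 nM final for 16 h. Values were normalized to the 50 nM agonist control and DMSO basal, with IC50 and efficacy from Hill equation fits.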

[5] = biological target: Vitamin D3 receptor (Homo sapiens) (UniProt P11473); assay: qHTS assay for small molecule agonists of vitamin D receptor signaling (AID 588543);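 also: 0% = DMSO basal and 100% = reference agonist control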
Summary of the method: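 Agonist-mode beta-lactamase reporter: HEK293T VDR-UAS-bla cells in charcoal-stripped 2% FBS, compound series 16 h 37 C, CCF4 2 h RT. EC50 from Hill fit, scaled against DMSO and 50 nM calcitriol control.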

[6] = biological target: Retinoic acid receptor RXR-alpha (Homo sapiens) (UniProt P19793); assay: qHTS assay for small molecule agonists of retinoid X receptor alpha signaling (AID 588544); also: potency is read from the fitted curve at half-maximal effect;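 as to activation: 0% = DMSO basal wells and 100% = reference agonist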
[7] = biological target: Thyroid hormone receptor beta (Homo sapiens) (UniProt P10828); assay: qHTS assay for small molecule agonists of thyroid hormone receptor beta signaling (AID 588545);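 also: 0% = DMSO only and 100% = 10 nM T3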
Summary of the method: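 Compounds were tested as agonists in TR-UAS-bla-GripTite HEK 293 cells. After 18 hrs at 37 C, CCF4 substrate was added and fluorescence read after 2 hrs at room temperature.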

[8] = qHTS assay for small molecule antagonists of retinoid X receptor alpha signaling (AID 588546; active = well fitted inhibition curve with a large enough effect in the signal ratio, with a control signal flat, not every such curve was filed as active; the % refers to the signal ratio;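 also: cells stimulated with 9-cis-retinoic acid as agonist; % is scaled to controls: 0 for no effect and ±100 for the full control effect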); settings: HEK293T RXRa-UAS-bla, beta-lactamase ratio, antagonist mode; measured here: W530 green channel, cytotoxicity proxy
Summary of the method: (§1)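 Beta-lactamase reporter inhibition, read as CCF4 fluorescence ratio (ex 405, em 460/530 nm) after 2 h at RT. HEK293T UAS-bla cells, 2500/well, were stimulated with 9-cis-RA at 500 or 100 nM final alongside test compound for 18 h at 37 C.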

[9] = biological target: Retinoic acid receptor RXR-alpha (Homo sapiens) (UniProt P19793); assay: as above; settings: HEK293T RXRa-UAS-bla, beta-lactamase ratio, antagonist mode
Summary of the method: as §1

[10] = qHTS assay for small molecule activators of the p53 signaling pathway (AID 651743; active = well fitted activation curve with a large enough effect in the signal ratio, not every such curve was filed as active; the % refers to the signal ratio; also: potency is read from the fitted curve at half-maximal effect; as to activation: series mostly up to about 92 µM; % of control where 0% means no effect); settings: HCT-116 p53RE-bla, beta-lactamase FRET ratio, 16 h; activation: stronger effect = higher value
Summary of the method: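 Screen for p53 pathway agonists uses stably transfected p53RE-bla HCT-116 cells, 4,000 per well, treated 16 h at 37 C with compounds in DMSO.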

[11] = qHTS assay for small molecule activators of the nuclear factor-kappa B (NF-kB) signaling pathway (AID 651749; active = well fitted activation curve with a large enough effect in the signal ratio; the % refers to the signal ratio; also: series mostly up to about 77 µM; % of control where 0% means no effect); settings: NF-kB-bla ME-180 cells, beta-lactamase FRET ratio, 16 h; activation: stronger effect = higher value
Summary of the method: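 Stably transfected ME-180 line; NF-kB response element upstream of beta-lactamase. Treatment: compound or DMSO, 16 hr. Detection: fluorescent FRET substrate.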

[12] = qHTS assay for environmental chemicals that activate the Aryl hydrocarbon Receptor (AhR) signaling pathway (AID 651777; active = well fitted curve in the direction sought with a large enough effect; an effect the other way counts as inactive or inconclusive; also: nearly all actives have a fitted effect of over 15% in size; also: potency is read from the fitted curve at half-maximal effect; as to activation: % of control where 0% means no effect); settings: 1A2-DRE human hepatoma cells, luciferase, 24 h; activation: stronger effect = higher value
Summary of the method: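 Concentration–response screening used 1,200 1A2-DRE cells per well, 24 hr compound exposure (37 C, 5% CO2), and One-Glo luminescence as the AhR-driven CYP1A2 reporter signal.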

[13] = biological target: Peroxisome proliferator-activated receptor alpha (Homo sapiens) (UniProt Q07869); assay: qHTS assay for small molecule agonists of the peroxisome proliferator-activated receptor alpha (PPARalpha) signaling pathway (AID 651778; active = well fitted curve in the direction sought with a large enough effect; an effect the other way counts as inactive or inconclusive; also: potency is read from the fitted curve at half-maximal effect; as to max response: % of control where 0% means no effect); settings: PathHunter PPARalpha complementation, chemiluminescence, 6 h; max response: stronger effect = higher value
Summary of the method: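 Chemiluminescence from complemented enzyme reported PPARalpha activation in cells after 6 hr of compound treatment at 37 C. The detection reagent was incubated for 60 min at room temperature, and compounds were scored as agonists.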

[14] = qHTS assay for small molecule agonists of the antioxidant response element (ARE) signaling pathway measured by Nrf2-dependant transcriptional activity (AID 720636; active = well fitted curve in the direction sought with a large enough effect in the repeat runs; an effect the other way counts as inactive or inconclusive;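 also: HepG2 cells with an ARE-driven luciferase reporter; % of control where 0% means no effect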)
Summary of the method: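 Attachment 6 hr at 37 C, then compound versus DMSO vehicle for 16 hr in ARE-luc HepG2 cells (1% dialyzed FBS); luminescence recorded 30 min after ONE-Glo addition at room temperature.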

[15] = qHTS assay for small molecule agonists of the antioxidant response element (ARE) signaling pathway measured by Nrf2-dependant transcriptional activity - cell viability counter screen (AID 720653; active = well fitted curve in the direction sought with a large enough effect in the repeat runs; an effect the other way counts as inactive or inconclusive; also: % is scaled to controls: 0 for no effect and ±100 for the full control effect); settings: ARE-bla HepG2 viability, CellTiter-Glo ATP luminescence, 16 h; max response: stronger effect = lower value
Summary of the method: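 Cytotoxicity counter screen: intracellular ATP quantified by CellTiter-Glo luminescence in the same ARE-bla HepG2 plates, after 16 h compound exposure and a 2 h beta-lactamase substrate step.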

[16] = qHTS assay for cell viability of HEK293 cells (AID 743288; active = well fitted curve in the direction sought with a large enough effect; an effect the other way counts as inactive or inconclusive; also: % is scaled to controls: 0 for no effect and ±100 for the full control effect; nearly all actives have a fitted effect of over 50% in size); settings: ATP luminescence (CellTiter-Glo), 18 h; max response: stronger effect = lower value
Summary of the method: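 Total intracellular ATP, measured with a luciferase-coupled reagent, indicates the number of viable HEK293 cells. Exposure to test chemicals lasts 18 h at 37 C in 1,536-well format at 2,000 cells/well.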

[17] = qHTS assay for cell viability of the p53RE-bla HCT-116 cell line (AID 743292; active = well fitted curve in the direction sought with a large enough effect; an effect the other way counts as inactive or inconclusive; also: % is scaled to controls: 0 for no effect and ±100 for the full control effect; nearly all actives have a fitted effect of over 55% in size)
Summary of the method: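 Compound-exposed HCT-116 (p53RE-bla) cells, 4,000 per well, were kept 16 h at 37 C following a 5 h preincubation. Cell number was estimated from total ATP by CellTiter-Glo luminescence read after 30 min at room temperature.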

[18] = biological target: Nuclear receptor subfamily 1 group I member 2 (Rattus norvegicus) (UniProt Q9R1A7); assay: qHTS assay for small molecule activators of the rat pregnane X receptor (rPXR) signaling pathway (AID 651751; call rule not given here; also: 0% is about no effect); settings: rPXR reporter cells, luciferase (One-Glo), 24 h
[19] = biological target: Peroxisome proliferator-activated receptor delta (Homo sapiens) (UniProt Q03181); assay: qHTS assay for small molecule antagonists of peroxisome proliferator-activated receptor delta signaling (AID 588535; active = well fitted inhibition curve with a large enough effect in the signal ratio, with a control signal flat, not every such curve was filed as active; the % refers to the signal ratio)
Summary of the method: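 Cell-based beta-lactamase assay in antagonist mode: 4000 HEK293T PPAR-delta-UAS-bla cells per well, 5 hr preincubation then 18 hr compound incubation at 37 C. IC50 obtained by Hill equation fitting.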

Glucocorticoid receptor (Homo sapiens), sequence (P04150 whole entry, looked up): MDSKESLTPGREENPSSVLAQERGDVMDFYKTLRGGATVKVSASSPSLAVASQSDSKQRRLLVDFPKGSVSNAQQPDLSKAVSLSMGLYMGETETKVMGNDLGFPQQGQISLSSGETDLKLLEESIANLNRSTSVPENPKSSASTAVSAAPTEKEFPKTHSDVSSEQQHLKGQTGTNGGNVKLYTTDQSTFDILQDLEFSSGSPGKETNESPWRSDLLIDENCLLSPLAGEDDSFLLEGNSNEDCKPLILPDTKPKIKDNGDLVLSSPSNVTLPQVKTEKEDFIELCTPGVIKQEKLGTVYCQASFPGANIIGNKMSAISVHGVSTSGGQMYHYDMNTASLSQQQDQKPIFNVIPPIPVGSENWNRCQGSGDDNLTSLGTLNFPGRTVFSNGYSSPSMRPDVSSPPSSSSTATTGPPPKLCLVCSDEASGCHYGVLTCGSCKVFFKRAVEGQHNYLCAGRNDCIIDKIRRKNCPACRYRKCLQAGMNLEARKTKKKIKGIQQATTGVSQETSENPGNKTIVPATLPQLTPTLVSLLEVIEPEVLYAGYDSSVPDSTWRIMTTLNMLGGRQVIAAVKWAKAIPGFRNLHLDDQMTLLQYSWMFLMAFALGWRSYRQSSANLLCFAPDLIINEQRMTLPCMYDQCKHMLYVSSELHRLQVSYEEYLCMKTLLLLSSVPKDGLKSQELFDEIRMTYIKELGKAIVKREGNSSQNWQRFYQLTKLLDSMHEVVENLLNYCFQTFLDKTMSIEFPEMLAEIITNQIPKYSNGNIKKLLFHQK
Peroxisome proliferator-activated receptor delta (Homo sapiens), sequence (Q03181 whole entry, looked up): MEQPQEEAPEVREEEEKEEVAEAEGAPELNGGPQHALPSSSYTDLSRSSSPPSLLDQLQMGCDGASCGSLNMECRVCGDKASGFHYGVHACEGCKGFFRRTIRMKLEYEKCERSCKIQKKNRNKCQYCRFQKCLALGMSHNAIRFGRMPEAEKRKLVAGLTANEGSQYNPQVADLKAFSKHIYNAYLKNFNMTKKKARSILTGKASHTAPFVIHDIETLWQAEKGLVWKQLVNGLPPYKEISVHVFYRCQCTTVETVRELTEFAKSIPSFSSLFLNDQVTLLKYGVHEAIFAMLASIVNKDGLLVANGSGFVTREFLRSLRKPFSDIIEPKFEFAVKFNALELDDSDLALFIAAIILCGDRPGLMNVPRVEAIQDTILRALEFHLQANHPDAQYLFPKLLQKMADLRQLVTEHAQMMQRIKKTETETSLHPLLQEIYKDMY
Thyroid hormone receptor beta (Homo sapiens), sequence (P10828 whole entry, looked up): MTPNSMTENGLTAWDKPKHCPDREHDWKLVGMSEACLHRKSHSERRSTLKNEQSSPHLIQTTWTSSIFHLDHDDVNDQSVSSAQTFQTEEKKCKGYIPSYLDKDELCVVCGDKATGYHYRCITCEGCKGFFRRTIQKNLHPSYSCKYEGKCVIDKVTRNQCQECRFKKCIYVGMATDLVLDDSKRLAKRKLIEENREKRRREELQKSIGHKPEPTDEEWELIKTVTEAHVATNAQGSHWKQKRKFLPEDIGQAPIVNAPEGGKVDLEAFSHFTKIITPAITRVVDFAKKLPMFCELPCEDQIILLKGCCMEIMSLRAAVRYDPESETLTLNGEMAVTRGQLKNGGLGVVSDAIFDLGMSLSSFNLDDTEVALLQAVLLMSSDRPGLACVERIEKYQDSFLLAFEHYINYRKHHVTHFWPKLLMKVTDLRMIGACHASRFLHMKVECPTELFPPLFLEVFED
Retinoic acid receptor RXR-alpha (Homo sapiens), sequence (P19793 whole entry, looked up): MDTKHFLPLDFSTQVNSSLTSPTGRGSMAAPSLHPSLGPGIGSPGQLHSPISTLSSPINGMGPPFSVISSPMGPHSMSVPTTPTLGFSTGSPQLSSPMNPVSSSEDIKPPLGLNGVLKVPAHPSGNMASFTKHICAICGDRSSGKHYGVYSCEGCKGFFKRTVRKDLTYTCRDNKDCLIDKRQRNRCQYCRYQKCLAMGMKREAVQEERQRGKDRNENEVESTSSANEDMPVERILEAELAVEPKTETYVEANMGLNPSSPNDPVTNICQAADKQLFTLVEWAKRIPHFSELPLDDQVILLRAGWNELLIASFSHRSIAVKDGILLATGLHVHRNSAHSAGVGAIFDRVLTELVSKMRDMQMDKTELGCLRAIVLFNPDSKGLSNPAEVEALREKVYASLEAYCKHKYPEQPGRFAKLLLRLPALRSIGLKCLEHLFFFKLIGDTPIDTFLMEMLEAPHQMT
Peroxisome proliferator-activated receptor gamma (Homo sapiens), sequence (P37231 whole entry, looked up): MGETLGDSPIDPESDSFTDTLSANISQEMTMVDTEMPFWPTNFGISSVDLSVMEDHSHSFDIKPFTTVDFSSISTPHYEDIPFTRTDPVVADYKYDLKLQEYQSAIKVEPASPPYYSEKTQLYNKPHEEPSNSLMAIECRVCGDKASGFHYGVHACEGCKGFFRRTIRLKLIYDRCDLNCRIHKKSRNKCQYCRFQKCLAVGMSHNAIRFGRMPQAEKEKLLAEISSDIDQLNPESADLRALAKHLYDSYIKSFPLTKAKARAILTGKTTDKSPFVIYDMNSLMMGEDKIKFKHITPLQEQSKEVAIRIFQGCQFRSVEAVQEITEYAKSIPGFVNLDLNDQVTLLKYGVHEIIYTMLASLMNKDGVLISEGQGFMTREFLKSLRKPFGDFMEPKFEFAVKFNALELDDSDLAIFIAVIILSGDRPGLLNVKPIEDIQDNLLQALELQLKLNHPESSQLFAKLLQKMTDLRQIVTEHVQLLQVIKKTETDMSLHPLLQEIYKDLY
Nuclear receptor subfamily 1 group I member 2 (Rattus norvegicus), sequence (Q9R1A7 whole entry, looked up): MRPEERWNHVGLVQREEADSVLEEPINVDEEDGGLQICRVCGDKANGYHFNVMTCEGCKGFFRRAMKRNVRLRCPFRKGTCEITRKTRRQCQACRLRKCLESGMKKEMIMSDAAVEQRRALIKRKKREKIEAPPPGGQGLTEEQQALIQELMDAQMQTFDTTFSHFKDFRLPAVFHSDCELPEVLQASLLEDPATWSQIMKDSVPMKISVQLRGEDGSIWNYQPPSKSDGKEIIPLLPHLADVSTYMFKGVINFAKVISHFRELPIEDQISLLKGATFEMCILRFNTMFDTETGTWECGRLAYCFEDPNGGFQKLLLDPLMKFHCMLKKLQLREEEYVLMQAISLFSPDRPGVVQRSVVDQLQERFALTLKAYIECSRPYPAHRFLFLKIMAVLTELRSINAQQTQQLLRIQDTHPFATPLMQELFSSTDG
Vitamin D3 receptor (Homo sapiens), sequence (P11473 whole entry, looked up): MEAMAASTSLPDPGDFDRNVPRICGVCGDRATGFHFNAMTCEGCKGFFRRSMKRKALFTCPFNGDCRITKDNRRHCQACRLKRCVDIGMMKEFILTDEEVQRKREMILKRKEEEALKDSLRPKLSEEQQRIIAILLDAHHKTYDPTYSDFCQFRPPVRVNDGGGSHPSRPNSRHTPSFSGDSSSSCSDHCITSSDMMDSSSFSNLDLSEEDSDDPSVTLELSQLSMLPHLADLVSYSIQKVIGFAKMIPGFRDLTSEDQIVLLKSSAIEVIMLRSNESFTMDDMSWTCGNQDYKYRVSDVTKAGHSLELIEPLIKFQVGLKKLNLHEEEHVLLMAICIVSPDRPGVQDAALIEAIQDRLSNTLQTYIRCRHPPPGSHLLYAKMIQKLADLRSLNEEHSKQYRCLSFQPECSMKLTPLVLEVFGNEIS
Peroxisome proliferator-activated receptor alpha (Homo sapiens), sequence (Q07869 whole entry, looked up): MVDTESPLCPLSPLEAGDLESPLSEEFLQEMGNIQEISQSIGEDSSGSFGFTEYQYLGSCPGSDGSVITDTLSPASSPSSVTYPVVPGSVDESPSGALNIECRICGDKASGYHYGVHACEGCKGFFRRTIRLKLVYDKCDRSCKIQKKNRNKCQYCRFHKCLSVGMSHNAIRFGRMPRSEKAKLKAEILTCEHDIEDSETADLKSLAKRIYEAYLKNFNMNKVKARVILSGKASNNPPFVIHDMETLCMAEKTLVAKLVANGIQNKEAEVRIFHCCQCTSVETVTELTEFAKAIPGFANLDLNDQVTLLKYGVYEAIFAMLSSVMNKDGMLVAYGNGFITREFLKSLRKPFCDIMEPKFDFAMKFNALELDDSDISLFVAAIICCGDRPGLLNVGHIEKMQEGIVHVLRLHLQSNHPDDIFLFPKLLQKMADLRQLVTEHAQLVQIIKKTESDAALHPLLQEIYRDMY

Structure (SMILES): FC(F)C(F)(F)OCC(Cn1cncn1)c1ccc(Cl)cc1Cl (stereo not drawn)
- activation [1]: 3.91% (inactive)
- outcome [2]: inactive
- Potency [3]: inactive
- Potency [4]: inactive
- outcome [5]: inactive
- Potency [6]: inactive
- Potency [7]: inactive
- max response [8]: -6.39%
- max response [9]: 4.82% (inactive)
- activation [10]: 0.478% (inactive)
- activation [11]: 0.464% (inactive)
- activation [12]: 2.65% (inactive)
- max response [13]: -0.725% (inactive)
- Potency [14]: inactive
- max response [15]: 4.71% (inactive)
- max response [16]: -9.21% (inactive)
- Potency [17]: inactive

Structure (SMILES): CCCCCCCCCCCCC1=C(OC(C)=O)C(=O)c2ccccc2C1=O
- activation [1]: -3.65% (inactive)
- outcome [5]: inactive
- Potency [7]: inactive
- Potency [10]: 11.2 µM (active)
- activation [11]: -0.928% (inactive)
- activation [12]: 1.53% (inactive)
- max response [13]: -5.69% (inactive)
- Potency [14]: inactive
- max response [15]: -15.3% (inactive)
- max response [16]: -22.1% (inactive)
- max response [18]: 0.383% (inactive)

Structure (SMILES): Brc1ccc(Br)cc1
- activation [1]: 1.41% (inactive)
- outcome [2]: inactive
- Potency [19]: inactive
- Potency [3]: inactive
- Potency [4]: inactive
- Potency [6]: inactive
- Potency [7]: inactive
- max response [8]: -5.87%
- max response [9]: 9.56% (inactive)
- activation [10]: -8.84% (inactive)
- activation [12]: -0.254% (inactive)
- max response [13]: -1.4% (inactive)
- Potency [14]: inactive
- max response [15]: -4.46% (inactive)
- max response [16]: -8.04% (inactive)
- Potency [17]: inactive
- max response [18]: -2.46% (inactive)

Structure (SMILES): CC(Oc1cccc(Cl)c1)C(=O)O (stereo not drawn)
- activation [1]: -9.84% (inactive)
- outcome [2]: inactive
- Potency [19]: inactive
- Potency [3]: inactive
- Potency [4]: inactive
- outcome [5]: inactive
- Potency [6]: inactive
- Potency [7]: inactive
- max response [8]: -2.12%
- max response [9]: -12.8% (inactive)
- activation [10]: 0.409% (inactive)
- activation [12]: -0.19% (inactive)
- max response [13]: -0.485% (inactive)
- Potency [14]: inactive
- max response [15]: -0.643% (inactive)
- max response [16]: -4.52% (inactive)
- Potency [17]: inactive
- max response [18]: -1.92% (inactive)

Structure (SMILES): N#Cc1cc(Br)c(O)c(Br)c1
- activation [1]: 4.63% (inactive)
- outcome [2]: inactive
- Potency [3]: inactive
- Potency [6]: 15.8 µM (active)
- Potency [7]: inactive
- max response [8]: -9.47%
- max response [9]: 1.7% (inactive)
- activation [10]: 5.1% (inactive)
- activation [11]: -2.3% (inactive)
- activation [12]: 1.12% (inactive)
- Potency [13]: 25.1 µM (active)
- Potency [14]: inactive
- max response [15]: -28.2% (inactive)
- max response [16]: -7.19% (inactive)
- Potency [17]: inactive
- max response [18]: -9.3% (inactive)

Structure (SMILES): c1ccc2c(c1)[nH]c1ccccc12
- outcome [2]: inactive
- Potency [14]: inactive

Structure (SMILES): COC(=O)c1c(C(F)F)nc(C(F)(F)F)c(C2=NCCS2)c1CC(C)C
- outcome [2]: inactive
- Potency [19]: inactive
- Potency [3]: inactive
- Potency [4]: inactive
- outcome [5]: inactive
- Potency [7]: inactive
- max response [8]: -11.1%
- max response [9]: -17.3% (inactive)
- activation [10]: 6.04% (inactive)
- activation [11]: -2.57% (inactive)
- activation [12]: 2.1% (inactive)
- max response [13]: -1.35% (inactive)
- Potency [14]: inactive
- max response [15]: 1.66% (inactive)
- max response [16]: -8.01% (inactive)
- Potency [17]: inactive

Structure (SMILES): CC1(C)[C@H](C(=O)O[C@H](C#N)c2cccc(Oc3ccccc3)c2)[C@@H]1/C=C(\Cl)C(F)(F)F
- activation [1]: 16% (inactive)
- outcome [2]: inactive
- Potency [19]: inactive
- Potency [4]: inactive
- outcome [5]: inactive
- Potency [6]: inactive
- Potency [7]: inactive
- max response [8]: -6.94%
- max response [9]: -28.2% (inactive)
- activation [10]: 1.92% (inactive)
- activation [11]: -0.133% (inactive)
- activation [12]: 0.227% (inactive)
- max response [13]: -0.66% (inactive)
- Potency [14]: inactive
- max response [15]: -24% (inactive)
- max response [16]: -15% (inactive)
- Potency [17]: inactive

Structure (SMILES): O=[N+]([O-])c1ccc(Nc2ccccc2)cc1
- activation [1]: -0.43% (inactive)
- outcome [5]: inactive
- Potency [7]: inactive
- max response [8]: -4.45%
- max response [9]: -16.2% (inactive)
- activation [10]: -0.549% (inactive)
- activation [11]: 0.166% (inactive)
- activation [12]: 5.27% (inactive)
- max response [13]: -1.55% (inactive)
- max response [15]: -13.2% (inactive)
- max response [16]: 1.82% (inactive)
- Potency [17]: inactive

Structure (SMILES): CNC(=O)N(C)c1nc2ccccc2s1
- outcome [2]: inactive
- Potency [3]: inactive
- Potency [4]: inactive
- outcome [5]: inactive
- Potency [6]: inactive
- max response [8]: 0.29%
- max response [9]: -2.41% (inactive)
- activation [11]: 0.981% (inactive)
- Potency [12]: 44.7 µM (active)
- max response [13]: -2.93% (inactive)
- max response [16]: -16.4% (inactive)
- Potency [17]: inactive
